# IMPase Li inh: membrane-permeable IMPase blocker, potentiated with lithium. actives 0.35% (n = 210,000). AID 1457. CHO-M1 cells, IP1 TR-FRET (IP-One), carbachol + lithium. Potency, µM (titrated, usually from 59.4 µM), actives largely listed as inhibitors;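 note: IP1 builds up when IMPase is blocked and the TR-FRET signal falls; nearly all actives have a fitted effect of over 50% in size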
#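 Test compounds were applied to CHO-M1 cells previously cultured for 16–30 h at 2000 per well. A small lithium amount accompanied them; after 30 min at 37C, IP1 was quantified by TR-FRET.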
# HttQ103 aggreg: reduces HttQ103-GFP aggregates in PC12 cells | PC12 HttQ103-GFP aggregates, Acumen cytometry, 40 h | Potency, µM (series often up to 46.1 µM), hits mostly inhibitors | actives 1.1% (n = 220,000); note: nearly all actives have a fitted effect of over 60% in size
#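 Using laser scanning cytometry, GFP-positive aggregates were counted after lysis of PC12 cells induced with 100 nM tebufenozide to express HTT exon 1 Q103–GFP. Compounds were tested in titration.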
# Lamin A splicing: modulators of lamin A splicing | HeLa LMNA splicing GFP/RFP minigene ratio, 48 h | Potency, µM (highest dose often 46.1 µM), usual class: inhibitors | actives 0.01% (n = 200,000) | AID 1487; active = well fitted inhibition curve with a large enough effect in the signal ratio, with a control signal flat, not every such curve was filed as active; inconclusive = small, poorly fitted or top-dose-only effect, or effect the other way, or a change in a side signal; the % refers to the signal ratio
#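 S3 HeLa stable clones carrying a lamin A-EGFP splicing minigene plus DsRed2 were seeded at 600 cells/well in Opti-MEM with 2% FBS, pin-dosed and incubated 48 h at 37°C. Acumen cytometry (488 nm) gave the GFP/RFP total-intensity ratio.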
# IMPase cell inh: IMPase inhibition in cells. P97697. CHO-M1 cells, IP1 accumulation, HTRF TR-FRET ratio. inhibition (IP1 accumulation), % at 46.1 µM. 120,000 tested, under 10 active. AID 901; active = well fitted curve in the direction sought with a large enough effect in the signal ratio, not every such curve was filed as active; inconclusive = small, poorly fitted or top-dose-only effect, or a change in a side signal; inactive = no such curve, though single readings can be large or run the other way; the % refers to the signal ratio;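 note: cells stimulated with carbachol in lithium chloride buffer; higher means more IMPase inhibition seen as more IP1 and lower FRET ratio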
# Target sequence (P97697 whole entry, looked up): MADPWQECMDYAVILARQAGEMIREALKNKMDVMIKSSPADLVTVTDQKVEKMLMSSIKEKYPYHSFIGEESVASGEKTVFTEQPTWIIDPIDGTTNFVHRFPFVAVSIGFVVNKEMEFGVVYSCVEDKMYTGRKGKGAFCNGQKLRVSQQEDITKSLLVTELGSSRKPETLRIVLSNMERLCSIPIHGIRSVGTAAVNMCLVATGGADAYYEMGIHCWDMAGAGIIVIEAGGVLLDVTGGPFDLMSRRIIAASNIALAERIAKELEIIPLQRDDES
#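 Measured: the HTRF emission ratio (665/620 nm) plus the 620 nm donor channel, each fitted to the Hill equation to give AC50. Cells were CHO-M1 given compounds up to 46 uM and a 30 min carbachol stimulation at 37C.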
# NPSR antag: neuropeptide S receptor (human) antagonism, cAMP. Q6W5P4. CHO-NPSR cells, cAMP TR-FRET, antagonist mode. AID 1461. actives 1% (n = 220,000). Potency, µM (doses to about 38.3 µM), actives largely listed as inhibitors; note: nearly all actives have a fitted effect of over 50% in size
# HTT cytoprotect: Huntington cell model cytoprotection by ATP luminescence; PC12 HTT-Q103 induced, cytoprotection, ATP luminescence, 40 h; Potency, µM (doses to about 56.4 µM), hits mostly activators; actives 0.14% (n = 230,000); note: nearly all actives have a fitted effect of over 45% in size
#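 Compounds were screened for protection of PC12 cells against cell death after tebufenozide induction (100 nM final) of mutant Huntingtin exon 1 (Q103) fused to GFP.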
# A number is an active result; i = inactive; ? = inconclusive; nt = no result given; [ ] = another dose, or the depositor's remark. In the library only some 1.6% were active in any assay of this set; here they are far more common. Unless noted, calls come from the whole dose curve; as a rule, active = well fitted curve in the direction sought with a large enough effect; inconclusive = small, poorly fitted or top-dose-only effect, or another doubt; inactive = no such curve, though single readings can be large; an effect the other way counts as inactive or inconclusive.
SMILES,IMPase Li inh,HttQ103 aggreg,Lamin A splicing,IMPase cell inh,NPSR antag,HTT cytoprotect
CCc1nnc(NC(=O)CSc2nc3ccccc3s2)s1,i,i,i,i,i,i[10 µM]
COc1cccc(/C=N/Nc2nc3ccccc3n3cnnc23)c1O,i,8.91µM,?,i,i,i[10 µM]
COc1ccccc1N1CCN(Cc2cc(Br)c(O)c3ncccc23)CC1,i,10µM,?,i,i,i
CN(CCOc1ccccc1)c1ccc(S(=O)(=O)N2CCCCC2)cn1,i,i,?,i,i,i
O=C(C1=C(O)C(=O)N(CC2CCCO2)C1c1cccnc1)c1ccco1 (stereo not given),12.6µM,i,i,?,?,i[10 µM]
C/C(=N/O)[C@@H]1C[C@H](CC(=O)O)C1(C)C,i,nt,nt,nt,nt,i[10 µM]
CCOC(C)=O,i,i,?,nt,nt,?
Cc1c(N2C(=O)C(=O)/C(=C(/O)c3ccc(Br)cc3)C2c2cccnc2)c(=O)n(-c2ccccc2)n1C (stereo not given),8.91µM,i,nt,nt,i,i
CCc1cc2c(=O)c(-c3cscn3)coc2c(CN(C)C)c1O,i,11.2µM,i,i,i,i[10 µM]
Cc1ccc(C(=O)c2c(C)oc3c2C(=O)C(=O)c2ccccc2-3)cc1,i,?,?,i,i,i
CC(C)Cn1c(/C=N/Nc2nc3ccccc3[nH]2)nc2ccccc21,i,6.3µM,?,nt,?,i[10 µM]
C=CCc1cccc(/C=N/NC(=O)CNc2ccccc2OC)c1O,i,20µM,nt,nt,i,i
Cc1ccc(N2C(=O)NC(C(F)(F)F)(C(F)(F)F)C3=C2CC(C)(C)CC3=O)cc1,i,i,i,nt,i,nt
Cc1cc(NS(=O)(=O)c2ccccc2)c(C)c(Cl)c1O,i,i,?,i,i,i
CCOC(=O)C1CCN(c2nc(-c3ccccc3)nc3c2oc2ccccc23)CC1,i,i,i,i,12.6µM,i[0.074 µM]
COc1ccc([N+](=O)[O-])cc1N,i,nt,nt,nt,nt,i
Cc1ccc2nc3c(cc2c1)CN(Cc1ccco1)C(=NCC1CCCO1)S3 (stereo not given),i,i,i,i,i,i[10 µM]
COC(=O)c1sccc1NC(=O)Cc1ccc(OC)cc1,i,40µM,i,i,i,nt
O=C(c1cc(COc2ccc(F)cc2Cl)on1)N1CCC(OCc2cccnc2)CC1,nt,11.2µM,nt,nt,i,i
O=C(C#Cc1ccccc1)c1cccc([N+](=O)[O-])c1,i,13µM,i,i,?,i
COC(=O)c1ccc(C2C(C(=O)c3cc4ccccc4o3)=C(O)C(=O)N2CCCN(C)C)cc1 (stereo not given),?,i,i,i,i,i
Cc1ccccc1Nc1c(-c2ccccn2)nc2ccccn12,i,?,?,nt,i,i
Cc1ccc(C(=O)C2=C(O)C(=O)N(CCCn3ccnc3)C2c2ccc(OC(C)C)cc2)o1 (stereo not given),14µM,i,i,?,?,i[0.074 µM]
COc1ccc(OC)c2c1C(=O)C(Cl)=C(Cl)C2=O,nt,?,nt,nt,6.31µM,i[10 µM]
CO[C@@H]1COC(=O)C/C=C\[C@@H](C)[C@H](OC)COC(=O)C/C=C\[C@H]1C,nt,nt,nt,nt,nt,i[10 µM]
SMILES,IMPase Li inh,HttQ103 aggreg,Lamin A splicing,IMPase cell inh,NPSR antag,HTT cytoprotect
Oc1ccccc1Cn1c(-c2ccccc2O)nc2ccccc21,i,25µM,?,i,i,i
C=CCOc1cccc(C2C(C(=O)c3ccc(C)o3)=C(O)C(=O)N2c2nccs2)c1 (stereo not given),nt,i,?,?,5.01µM,nt
CC(C)(C)OC(=O)NCCc1nnc(SCc2ccccc2Cl)o1,i,i,?,i,i,i
Cn1ncc([N+](=O)[O-])c1C(=O)Nc1nc2ccccc2n1CCN1CCCCC1,7.94µM,i,i,i,i,i
COc1ccccc1N=c1oc2cc(O)ccc2cc1C(N)=O,i,?,?,i,i,i
Cc1cc(C)n(-c2nc(N(c3ccccc3)c3ccccc3)nc(-n3nc(C)cc3C)n2)n1,i,i,i,i,12.6µM,i[10 µM]
O=C(O)CC[C@@H](NC(=O)c1ccccc1C(=O)O)C(=O)O,nt,nt,nt,i,nt,i[1.9 µM]
C/C(=N/Nc1cc(-c2ccccc2)nc(-c2ccccc2)n1)c1ccc(O)cc1,i,35µM,?,nt,i,i[10 µM]
COc1ccc(CCNC(=O)CC(c2ccccc2)c2cccc(C)c2O)cc1OC (stereo not given),i,i,i,nt,1µM,i
CCOP(=O)(OCC)c1nc(-c2ccccc2)oc1NCc1ccccc1,i,i,i,nt,i,i[10 µM]
C=CCc1cccc(/C=N/NC(=O)C(C)Nc2cccc(C)c2)c1O (stereo not given),i,11µM,i,nt,i,i

# High-throughput results from PubChem BioAssay.
